# Screening results deposited in PubChem BioAssay by several laboratories.
# A3A deaminase = inhibitors of human APOBEC3A DNA deaminase; P31941; recombinant A3A, FAM/TAMRA ssDNA deamination fluorescence; inhibition, % at 20 µM; hit rate 0.41% among 330,000; AID 493011;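 active = at least 40% inhibition at 20 µM here, with at most 30% in a related deaminase screen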
# Target sequence (P31941 whole entry, looked up): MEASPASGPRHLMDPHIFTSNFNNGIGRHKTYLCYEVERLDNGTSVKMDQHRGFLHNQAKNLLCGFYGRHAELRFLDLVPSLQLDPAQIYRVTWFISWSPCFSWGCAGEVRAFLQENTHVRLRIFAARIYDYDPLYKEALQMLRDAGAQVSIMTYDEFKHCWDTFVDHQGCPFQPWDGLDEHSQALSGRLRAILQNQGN
# A3G deaminase = blocks human APOBEC3G single-stranded DNA deamination. Q9HC16. recombinant A3G, ssDNA deamination FAM/TAMRA fluorescence. inhibition, % at 20 µM. hit rate 0.28% among 330,000;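 active = inhibition of at least 40% at 20 µM, with no more than 30% in the related APOBEC3A deaminase screen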
# Target sequence (Q9HC16 whole entry, looked up): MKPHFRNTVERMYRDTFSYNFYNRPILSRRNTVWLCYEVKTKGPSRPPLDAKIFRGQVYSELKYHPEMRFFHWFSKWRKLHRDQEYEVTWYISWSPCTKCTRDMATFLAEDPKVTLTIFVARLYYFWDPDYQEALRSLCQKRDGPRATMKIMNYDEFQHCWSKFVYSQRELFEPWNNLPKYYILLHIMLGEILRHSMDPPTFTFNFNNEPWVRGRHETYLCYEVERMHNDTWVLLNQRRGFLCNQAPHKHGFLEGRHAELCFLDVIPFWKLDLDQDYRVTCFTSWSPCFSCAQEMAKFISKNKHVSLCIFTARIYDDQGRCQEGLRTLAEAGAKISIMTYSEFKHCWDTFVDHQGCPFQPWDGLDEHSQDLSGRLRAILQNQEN
# rCAG binder = molecules binding r(CAG) RNA repeats. r(CAG) RNA repeat, TO-PRO-1 dye displacement fluorescence. inhibition, % at 3 µM. hit rate 1.3% among 370,000. AID 651821;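 active = inhibition above the plate cutoff, the mean of all test compounds on that plate plus 3 SD, cut at about 35% in these data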;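 note: higher means more dye released from RNA so lower well fluorescence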
# ALR H2O2 inh = human ALR oxidase inhibition via reduced H2O2 | purified ALR, DTT oxidation, H2O2 HRP-luminol luminescence | hit rate 3.8% among 290,000 | inhibition, % (concentration not given with the values) | P55789;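 active = mean replicate inhibition above about 79%, with every replicate also reaching it, limit read from the data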
# PHOSPHO1 inh = PHOSPHO1 (human) inhibition; Q8TCT1; recombinant PHOSPHO1, absorbance phosphatase assay; inhibition, % at 13.3 µM; hit rate 1.1% among 290,000; AID 1565; in the data active = inhibition above about 60%
# aDG glyco up = increases alpha dystroglycan glycosylation. activation, % at 10 µM. hit rate 0.22% among 360,000. Pro5-aDG cells, alpha-DG glycosylation AlphaScreen (IIH6); 0% Pro5, 100% B10-LARGE cell signal. AID 624168;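 active = activation of at least 8% versus controls, or a plate z-score of at least 8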;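 note: Pro5 are CHO cells carrying HIG-tagged alpha-DG that lacks glycosylation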
# rCAG binder conf = r(CAG) RNA repeat binding, confirmation. shares compounds with rCAG binder. TO-PRO-1 dye displacement fluorescence. inhibition, % at 3 µM. hit rate 70% among 4,300. AID 652065;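 active = inhibition above a per-plate cutoff, the mean inhibition of sample wells plus 3 SD, cut at about 35% in these data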;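 note: loss of TO-PRO-1 fluorescence as compound displaces dye from 1x1 AA loop RNA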
# DNA CAG counter = disrupts DNA CAG TO-PRO-1 complex, flagging rCAG hits; shares compounds with rCAG binder; d(CAG) DNA oligo TO-PRO-1 dye displacement, fluorescence; inhibition, % at 3 µM; hit rate 94% among 4,300; AID 652068;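 active = inhibition above its plate's cutoff, the mean test-well inhibition plus 3 SD, cut at about 4.8% in these data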;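 note: hits displace the dye from DNA and so lower well fluorescence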
# DNA CAG DR = DNA CAG dye complex inhibition, dose response counter-screen | hit rate 20% among 250 | IC50, µM | DNA CAG/GTC duplex TO-PRO-1 dye displacement fluorescence | shares compounds with rCAG binder; in the data active = IC50 below about 10 µM
# A number is an active result; – = inactive; ? = inconclusive; · = not tested or not shown. Compounds with a hit are over-represented: about 5.4% of the library has one in this group of screens.
SMILES,A3A deaminase,A3G deaminase,rCAG binder,ALR H2O2 inh,PHOSPHO1 inh,aDG glyco up,rCAG binder conf,DNA CAG counter,others
COc1ccc(S(=O)(=O)C(C#N)c2nc3ccccc3nc2N2CCCC(C)C2)cc1 (configuration not stated),–,–,67.8,–,–,–,68.4,34.7,
CN(C)/C=C/C(=O)c1ccc([N+](=O)[O-])c(CS(=O)(=O)c2ccccc2)c1,–,–,34.6,–,–,–,–,–,
O=C(N/N=C/c1ccc([N+](=O)[O-])o1)c1cc(-c2cccc(Br)c2)nc2ccccc12,–,–,43,–,–,–,47,29,
CC(=O)N1CCN(C(=O)CCNS(=O)(=O)c2ccccc2)CC1,–,–,–,–,·,–,·,·,
CCOc1cc(C=NN=C2c3ccccc3-c3ccccc32)ccc1O,·,·,–,·,·,–,·,·,
CCOC(=O)[C@@]12CCCC=C1N(CCc1ccc(Cl)cc1)C(=O)[C@H]2CC(=O)NCc1cccc(C(F)(F)F)c1,·,·,–,·,·,·,·,·,
Cc1[nH]c2ccccc2c1CC(=O)Nc1ccc(Nc2cccnc2)c(-c2cc(F)cc(F)c2)c1,·,·,–,·,·,·,·,·,
Cc1ccc(S(=O)(=O)N2[C@@H](c3ccccc3F)C(C(=O)O)=CC[C@H]2c2ccc(C(C)C)cc2)cc1,–,–,76.8,–,·,–,81.1,47.1,
Cc1oc2c(cc(NS(=O)(=O)c3ccc(C(C)C)cc3)c3ccccc32)c1C(=O)O,–,–,54,·,–,–,63,28,
O=C(O)c1ccccc1/C=N/NC(=O)c1cc(-c2ccco2)nc2ccccc12,–,–,35.0,–,–,–,45.2,20.9,
O=C1/C(=C2\C(=O)N(Cc3ccc(F)cc3)c3ccccc32)SC(=S)N1CCS(=O)(=O)O,–,–,75.0,–,·,–,83.0,46.9,
Cc1ccc2[nH]c(C)c(CCNC(=O)c3cc4cc([N+](=O)[O-])ccc4oc3=O)c2c1,–,–,–,–,–,–,·,·,
CCOc1ccc(CCNC(=O)c2cc3sccc3n2CC)cc1OC,·,·,–,·,·,·,·,·,
Cc1cc(C)nc(NS(=O)(=O)c2ccc(NC(=O)Nc3ccccc3)cc2)n1,–,–,–,–,–,–,·,·,
O=C(O)c1cc(N/N=C/C(Cl)=C/c2ccccc2)ccc1Cl,–,–,57.5,·,–,–,45.2,17.5,
O=C(O)CC(Cc1ccc(Cl)cc1)C(=O)Nc1cc(Cl)ccc1Cl (configuration not stated),–,–,40.2,–,–,–,–,–,
O=c1[nH]c2cc(S(=O)(=O)CCO)ccc2o1,–,–,35.9,–,–,–,–,–,
CC1(C(=O)NS(=O)(=O)c2cccc(F)c2)CCN1C(=O)Cc1ccc(-c2ccccc2)cc1 (configuration not stated),·,·,51,·,·,–,50,15,
CC1(C)CC(=O)C2=C(C1)NC(=O)NC2c1ccc([N+](=O)[O-])cc1 (configuration not stated),–,–,–,·,–,–,·,·,
O=C(Nc1ccccc1N1CCOCC1)c1ccccc1NS(=O)(=O)c1ccc(F)c(F)c1,–,–,38,–,–,–,–,7.2,
CCOc1ccc(NC(=O)/C(C#N)=C/c2cn(CC(=O)O)c3ccccc23)cc1,–,–,55.7,–,–,–,49.7,14.9,
CC(Oc1ccc(F)cc1)C(=O)Nc1ccc(N2CCOCC2)cc1N1CCOCC1 (configuration not stated),–,–,–,?,·,–,·,·,
COc1ccc(CC2=C(O)c3ccccc3C(=O)C2=O)cc1,–,–,–,–,–,–,·,·,
Cc1ccc(-n2c(C)cc(C(=O)CSc3n[nH]c(N)n3)c2C)cc1,–,–,–,–,–,–,·,·,
O=C(O)Cn1c(=O)c2c3c(sc2n(Cc2ccc(Cl)cc2Cl)c1=O)CCCC3,·,·,43.5,76.5,·,–,57.7,18.6,
SMILES,A3A deaminase,A3G deaminase,rCAG binder,ALR H2O2 inh,PHOSPHO1 inh,aDG glyco up,rCAG binder conf,DNA CAG counter,others
O=S1(=O)c2ccc(N3CC[C@H](O)C3)cc2OCCCN1C1CC1,·,·,–,·,·,·,·,·,
S=c1[nH]nc(-c2ccc(Cl)cc2)n1CCCN1CCOCC1,–,–,–,–,–,–,·,·,
Cc1ccc(/C=N/n2c(COc3ccccc3)n[nH]c2=S)cc1,–,–,–,–,–,–,·,·,
O=C(O)c1cccc(NN=C2c3ccccc3-c3ccccc32)c1,·,·,86.8,·,–,–,80.8,46.8,
COc1ccc(Cc2nnc(NS(=O)(=O)c3ccc([N+](=O)[O-])cc3)s2)cc1,–,–,44,–,–,–,49,17,
COc1ccc2nc(NC(=O)CSc3ccccc3)sc2c1,–,–,–,–,–,–,·,·,
CCN(CC)c1nc(C)c2c(c1C#N)CC(C)(C)OC2,–,–,–,·,–,–,·,·,
CCc1ccc2[nH]c3nc(N/N=C/c4ccc(O)cc4O)nnc3c2c1,–,–,56.8,·,–,–,34.6,22.3,
COc1ccc(NS(=O)(=O)c2cccc(C(=O)NN=Cc3ccc(O)c(OC)c3)c2)cc1,–,–,–,–,·,–,·,·,
CCn1c2ccccc2c2cc(/C=N/NC(=O)c3cc(O)cc(O)c3)ccc21,–,–,37.5,–,–,–,37.0,21.3,
CC(C)(C)N1Cc2nnn(CC3CCCCC3)c2-c2cc(F)ccc2S1(=O)=O,·,·,–,·,·,·,·,·,
C[C@H](CO)N1C[C@H](C)[C@H](CN(C)Cc2ccc(C(=O)O)cc2)OCc2ccccc2-c2c(n(C)c3ccccc23)C1=O,·,·,47.6,·,·,–,49.5,13.9,
CCCOc1ccc(-c2csc3ncn(Cc4ccc(C(=O)O)cc4)c(=O)c23)cc1,–,–,51.3,–,–,–,39.6,11.1,
O=C(O)c1ccccc1-c1ccccc1C(=O)Nc1ccc2c(c1)C(=O)c1ccccc1-2,·,·,60,·,·,–,68,26,
